Experimental findings from PubChem BioAssay AID652106 (National Center for Advancing Translational Sciences (NCATS), 2013) are described below.

Screen size: about 370,000 compounds; about 500 (0.14%) were called active. A call without a number means that no potency is given here. Not shown: some 2% with an inconclusive outcome. The call rests on the fitted dose curve; in most records, active means well fitted activation curve with a large enough effect; inconclusive means small, poorly fitted or top-dose-only effect; inactive means no such curve, though single readings can be large or run the other way. Many of the other results were omitted from the sample, so actives are more common in it than they were.
Potency means the concentration at half of the fitted maximal effect.

The nature of the assay: qHTS of alpha-syn Inhibitors. Further: nearly all actives have a fitted effect of over 65% in size. To be noted: Yeast expressing alpha-synuclein, BacTiter-Glo, 24 h; Potency: growth rescue; series mostly up to 46.1 µM. In a few lines:
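Rescue of yeast growth: cells expressing toxic alpha-synuclein, induced in galactose at OD600 0.02, incubated with compound 24 h at 30 C. ATP luminescence quantified growth; inhibitors of toxicity appear as activators.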
(In general: Quantitative high-throughput screening tests each substance at several concentrations.)
As to `O=C(Nc1nnc(C2COc3ccccc3O2)o1)c1ccc(F)cc1` (centres undefined), the Potency is 17.8 µM (active).

In the case of `CC(=O)/C(C)=N/O`, the Potency result was “inactive”.

On to `O=c1cc(-c2ccccc2)[nH]c2nc(Cl)ccc12`, for which the Potency entry was “inactive”.

For the compound `O=C1c2ccccc2C(=O)N1c1ccc(S(=O)(=O)N2CCOCC2)c2ccccc12`, the Potency result was “inactive”.

On to `CNCCCOc1cc2nc(N3CCCN(C)CC3)nc(NC3CCN(C)CC3)c2cc1OC`, for which the Potency result was “inactive”.

As for `O=[N+]([O-])c1ccc2c(c1)Nc1nc3ccccc3nc1N2`, the Potency was 3.55 µM (active).

In the case of `Nc1ccc(Oc2ccc(Cl)cc2)cc1`, the Potency is 17.8 µM (active).

With `O=C(O)c1c(Br)c(Br)c(Br)c(Br)c1C1c2ccc(O)cc2Oc2cc(O)ccc21`, the Potency entry was “inactive”.

For `CC(C)(C)C1CCC(NC(=O)c2cnn3c2NC(=C2CC2)C=C3C(F)F)CC1` (centres undefined), the Potency entry was “inactive”.

Take `CN(Cc1ccccc1)c1ccc(/C=C/c2ccnc3ccccc23)cc1`: the Potency entry was “inactive”.

As for `COc1ccc(N2C(=O)CS(=O)(=O)C23C(=O)N(Cc2ccc(C)cc2)c2ccccc23)cc1Cl` (centres undefined), the Potency result is “inactive”.

For the compound `Cc1c(NS(=O)(=O)c2ccc(Cl)cc2)c(=O)n(-c2ccccc2)n1C`, the Potency entry was “inactive”.

For `COc1ccc(OC)c(NC(=O)COC(=O)Cc2ccsc2)c1`, the Potency result is “inactive”.

Regarding `O=C1OCCN1C(=O)[C@H]1[C@H](c2ccccc2)C(c2ccc(F)cc2)=NN1c1ccccc1`, the Potency result is “inactive”.

In the case of `Nc1ccc2nn(-c3ccc(Cl)cc3)nc2c1`, the Potency result was “inactive”.

On to `COc1cc2nc(N3CCCN(C)CC3)nc(NC3CC3)c2cc1OC`, for which the Potency entry is “inactive”.

Take `O=C(CN1C(=O)COc2ccc(S(=O)(=O)N3CCOCC3)cc21)N1CCN(c2cccc(Cl)c2)CC1`: the Potency result was “inactive”.

`O=[N+]([O-])c1ccc(S(=O)(=O)N2CCN(c3nc(-c4ccccc4)nc4ccccc34)CC2)cc1`: the Potency entry is “inactive”.

Turning to `Cc1ccc(C)c(N2CCN(C(=O)CCc3nc(-c4cccc(C(F)(F)F)c4)no3)CC2)c1`, the Potency entry was “inactive”.

For the compound `CCC(CC)C(=O)N1CCc2cc(OC)c(OC)cc2C1COc1ccc(F)cc1` (centres undefined), the Potency entry was “inactive”.

In the case of `COc1ccc(CN2CCc3nc(Nc4ccccc4)ncc3C2)c(OC)c1OC`, the Potency entry is “inactive”.

Turning to `O=C(c1ccco1)N(Cc1cccs1)c1ccc(O)cc1`, the Potency entry was “inactive”.

On to `O=C(NNC(=O)c1ccc(Cl)nc1)c1ccc(Br)cc1`, for which the Potency entry is “inactive”.

Turning to `CCOc1ccc(NC(=O)CSc2nnc3c(n2)[nH]c2ccc(S(=O)(=O)N4CCOCC4)cc23)cc1`, the Potency entry was “inactive”.

Turning to `CC1=C(C(=O)Nc2ccccc2Cl)C(c2cccs2)n2ncnc2N1` (centres undefined), the Potency result was “inactive”.

For `CC1(C)CCc2cc(S(=O)(=O)N3CCN(c4nc(-c5cccs5)nc5ccccc45)CC3)ccc2O1`, the Potency result was “inactive”.

`CCN1CCN(c2ccc(/C=C/c3ccnc4ccccc34)cc2)CC1`: the Potency result was “inactive”.

For `Oc1ccc(Cl)cc1C1C=C(c2ccc3c(c2)OCO3)NC(c2ccc(F)c(Br)c2)N1` (centres undefined), the Potency result was “inactive”.

For `O=C(Nc1ccc(Cl)cc1)c1cnn2c1NC(=C1CC1)C=C2C(F)F`, the Potency result is “inactive”.

Turning to `O=C(Nc1ccc([N+](=O)[O-])cc1)c1cnn2c1NC(=C1CC1)C=C2C(F)F`, the Potency entry was “inactive”.

For `Cc1ccc(-c2nc(=N)sn2Cc2ccccc2)cc1`, the Potency entry is “inactive”.

On to `CCN(CC)c1ccc(/C=C/c2c(C)cnc3ccc(C)cc23)cc1`, for which the Potency result is “inactive”.

Consider `CN(C)c1ccc(/C=C/c2sc3ccccc3[n+]2C)cc1`, for which the Potency result is “inactive”.

Turning to `COc1ccc(-c2c(C)c3ccc(O)c(CN4CCCC4)c3oc2=O)cc1OC`, the Potency entry was “inactive”.

`Cc1ccc(C)c(N2CCN(C(=O)Cn3ncn4cccc4c3=O)CC2)c1`: the Potency entry was “inactive”.

Take `COc1cc(OC)c(/C=C/c2ccnc3ccccc23)c(OC)c1`: the Potency entry is “inactive”.

On to `CN(C)c1ccc(/C=C2\C=Cc3ccccc32)cc1Br`, for which the Potency result was “inactive”.

For `COc1ccc(S(=O)(=O)Nc2cccc3cccnc23)c(N)c1`, the Potency is 22.4 µM (active).

For `COc1ccc(CCn2c3c(c(=O)[nH]c2=S)CN(C(C)C)CN3)cc1OC`, the Potency result is “inactive”.

For the compound `COc1ccc(-c2nc(=N)sn2-c2ccccc2)cc1`, the Potency result was “inactive”.

Turning to `COc1ccc(OC)c(Nc2nc(-c3ccc(O)c(O)c3)cs2)c1`, the Potency was 11.2 µM (active).

As to `O=C(c1ccc2c(=O)n(Cc3ccco3)c(=S)[nH]c2c1)N1CCCC1`, the Potency entry was “inactive”.

As for `O=C(CSc1ncc(CO)n1Cc1ccc(Cl)cc1)NCc1ccc(F)cc1`, the Potency result is “inactive”.

On to `Cc1ccc(S(=O)(=O)N2CCN(c3nc(-n4cnc5ccccc54)nc4ccccc34)CC2)cc1`, for which the Potency result was “inactive”.

With `Brc1cccc[n+]1Cc1cccc(C[n+]2ccccc2Br)c1`, the Potency entry is “inactive”.

For `COc1ccc(Cl)cc1C(=O)NNC(=O)c1nc2nc(C)cc(C)n2n1`, the Potency result was “inactive”.

In the case of `O=[N+]([O-])c1cc2ccccc2nc1-c1ccccc1`, the Potency entry is “inactive”.

Regarding `C(=Nc1ccc(/C=C/c2ccnc3ccccc23)cc1)Nc1ccc(/C=C/c2ccnc3ccccc23)cc1`, the Potency result was “inactive”.

`CCC(C)NC(=O)c1cc(Cl)ccc1OC` (centres undefined): the Potency entry was “inactive”.

On to `Oc1ccc(Cl)cc1C1C=C(c2ccc3c(c2)OCO3)NC(c2c(F)cccc2Cl)N1` (centres undefined), for which the Potency entry is “inactive”.

As to `CCc1ccc(NC(=O)CCS(=O)(=O)c2cc3c(cc2Cl)NC(=O)CO3)cc1`, the Potency entry was “inactive”.

Consider `O=C(Nc1ccccc1C(F)(F)F)c1nc(S(=O)(=O)Cc2ccccc2F)ncc1Cl`, for which the Potency entry is “inactive”.

`CC(C)CC(COCc1ccc(Cl)cc1)N1CCN(C(=O)c2ccc(C(F)(F)F)cc2)CCC1=O` (centres undefined): the Potency entry is “inactive”.

On to `Cc1ccccc1NC(=O)Cn1c(=O)n(Cc2ccco2)c(=O)c2ccc(C(=O)NC3CCCC3)cc21`, for which the Potency entry was “inactive”.

With `CN1CCN(/[N+]([O-])=N/Oc2ccc([N+](=O)[O-])cc2[N+](=O)[O-])CC1`, the Potency result was “inactive”.

Take `Cc1cccc(NC(=O)COC(=O)c2ccccc2OCc2cccc(Br)c2)c1`: the Potency result is “inactive”.

On to `CC(C)C[C@@H](COCc1ccc(Cl)cc1)N1CCN(C(=O)c2ccc(Cl)cc2Cl)CCC1=O`, for which the Potency is 15.8 µM (active).

`OC(CBr)CN1CCCCC1` (centres undefined): the Potency entry was “inactive”.

Turning to `O=C(Nc1cccc2c1CCCC2)c1ccc(F)cc1`, the Potency entry is “inactive”.

On to `OCc1cnc(SCc2ccc(F)cc2)n1Cc1ccc(F)cc1`, for which the Potency entry is “inactive”.

For `COC(=O)C1=C(C(=O)OC)[C@@H]2N(Cc3ccccc3)c3ccccc3[C@@]23C[C@@H](C(=O)OC)N(S(=O)(=O)c2ccc(C(F)(F)F)cc2)C3=N1`, the Potency entry is “inactive”.

Take `CCCCC(CCCC)c1ccc(C=Nc2ccc(/C=C/c3ccnc4ccccc34)cc2)cc1`: the Potency result is “inactive”.

Take `CCOC(=O)/C(=C\c1ccc([N+](=O)[O-])cc1)C(=O)c1cc(C(C)=O)c(Nc2ccccc2)s1`: the Potency result was “inactive”.

Consider `SCc1nc2ccc(Cl)cc2[nH]1`, for which the Potency entry was “inactive”.

As to `NS(=O)(=O)c1ccc(NC(=O)CSc2nnc3c(n2)[nH]c2ccccc23)cc1`, the Potency entry is “inactive”.

Take `O=S(=O)(Nc1cccc2cccnc12)c1cccc2cccnc12`: the Potency result is “inactive”.

Take `COc1ccc(OC)c(NC(=O)C2CCCN(S(=O)(=O)c3ccc4c(c3)CCCC(=O)N4)C2)c1` (centres undefined): the Potency entry was “inactive”.

Regarding `CC1(C)C=Cc2c(ccc(C(=O)/C=C/c3ccccc3)c2O)O1`, the Potency entry is “inactive”.

As for `C[C@@H]1C(c2ccc(F)cc2)=NN(c2ccc(Br)cc2)[C@H]1C(=O)N1CCOC1=O`, the Potency was 22.4 µM (active).

Take `CS(=O)c1ccc(/C=C2\C=Cc3ccccc32)cc1` (centres undefined): the Potency result was “inactive”.

For the compound `OCC(O)C(O)C(O)C(O)C=Nc1ccc(/C=C/c2ccnc3ccccc23)cc1` (centres undefined), the Potency entry was “inactive”.

Take `CN(N=O)c1ccc(C=C2c3ccccc3-c3ccccc32)cc1`: the Potency entry is “inactive”.

As for `O=C(Nc1ccccc1)c1ccccc1OCc1ccccc1`, the Potency result is “inactive”.

For the compound `COc1cc2nc(Cl)nc(NC3CC3)c2cc1OC`, the Potency result was “inactive”.

Consider `OC(CBr)C[n+]1cccc2cc(Br)ccc21` (centres undefined), for which the Potency result is “inactive”.

Take `COc1ccc(-c2nc3c(c(SCC(=O)Nc4ccc(C(=O)O)cc4)n2)Cc2ccccc2O3)cc1`: the Potency entry is “inactive”.

Regarding `CCCCCCCNc1ccc(/C=C/c2ccnc3ccccc23)cc1`, the Potency entry was “inactive”.

Take `COc1cccc2c1C(=O)c1c(O)c3c(c(O)c1C2=O)CC(O)(C(C)=NNC(=O)c1ccc(Cl)c(Cl)c1)CC3OC1CC(N)C(O)C(C)O1` (centres undefined): the Potency was 28.2 µM (active).

`COc1ccc(CN(Cc2ccccc2)C(=O)c2ccc(O)cc2)cc1COc1ccc(NC(C)=O)cc1`: the Potency result was “inactive”.

Consider `ClC/C=C/C[n+]1ccccc1Cl`, for which the Potency result is “inactive”.

Consider `S=c1[nH]c(=S)c2n[nH]nc2[nH]1`, for which the Potency result is “inactive”.

As for `COc1ccc(Cl)cc1C(=O)NNC(=S)NC(=O)/C=C/c1ccco1`, the Potency was 3.55 µM (active).

For the compound `CN(C)CCCn1c(-c2ccc(Cl)cc2)csc1=Nc1ccccc1`, the Potency result is “inactive”.

Take `Cc1cccc(Nc2nc(C)nc(N)c2S(=O)(=O)c2ccccc2)c1`: the Potency entry is “inactive”.

With `CCOc1ccccc1C(=O)NC1(C(F)(F)F)NC(=O)N(CCc2ccc(OC)c(OC)c2)C1=O` (centres undefined), the Potency entry is “inactive”.

`OC[C@@H]1O[C@H](n2cnc3c(SCc4ccccc4)ncnc32)[C@H](O)[C@H]1O`: the Potency entry was “inactive”.

Regarding `COc1ccc(Oc2cn[nH]c2-c2ccc(OC)cc2O)cc1`, the Potency was 17.8 µM (active).

With `COc1ccc(/C=C/c2ccccn2)cc1OC`, the Potency entry is “inactive”.

Consider `N#Cc1ccc[n+](CC(=O)c2ccc(O)c(O)c2)c1`, for which the Potency entry was “inactive”.

`O=[N+]([O-])c1ccccc1S(=O)(=O)Nc1cccc2cccnc12`: the Potency entry is “inactive”.

`Cc1ccc(C(=O)CSc2nc(-c3ccccc3)nc3c2CCCC3)c(C)c1`: the Potency entry was “inactive”.

`C=COC(=O)N1CCN(/[N+]([O-])=N/Oc2ccc([N+](=O)[O-])cc2[N+](=O)[O-])CC1`: the Potency result is “inactive”.

As for `CCN1CCN(c2nc(Nc3cc(OC)ccc3OC)nc(Nc3cc(OC)ccc3OC)n2)CC1`, the Potency entry is “inactive”.

In the case of `CC(C)(C(=O)NO)c1ccccc1`, the Potency result is “inactive”.

On to `Cc1cc(C)c2oc(-c3cccc(NC(=O)c4cccc(F)c4)c3C)nc2c1`, for which the Potency result is “inactive”.

Consider `CNC(=S)NNC(=O)c1ccc(N(C)C)cc1`, for which the Potency entry is “inactive”.

For the compound `CN(C)C1=C2C=CC=CC2/C(=C2/C=Cc3ccccc32)C=C1` (centres undefined), the Potency result is “inactive”.

As to `O=C(CN1C(=O)COc2ccc(S(=O)(=O)N3CCCCCC3)cc21)N1CCN(c2cccc(C(F)(F)F)c2)CC1`, the Potency result was “inactive”.

In the case of `COc1ccc(CNc2nc(-c3ccc(Cl)cc3)nn2S(=O)(=O)c2ccc(C)cc2)cc1`, the Potency entry is “inactive”.
